# From the supplement of paper PMC8728848
# This is one part of a sample in which the strongest signals are shown more often than they occur.
# B1: BDCA2 ex-domain (Homo sapiens) (protein)
# chain: MASHHHHHHIEGRGLNDIFEAQKIEWHESLVPRGSCPTPWTSFQSSCYFISTGMQSWTKSQKNCSVMGADLVVINTREEQDFIIQNLKRNSSYFLGLSDPGGRRHWQWVDQTPYNENVTFWHSGEPNNLDERCAIINFRSSEEWGWNDIHCHVPQKSICKMKKIY
# B2: RegIIIbeta (Mus musculus), P35230 (protein)
# chain: MLPPTACSVMSWMLLSCLMLLSQVQGEDSLKNIPSARISCPKGSQAYGSYCYALFQIPQTWFDAELACQKRPGGHLVSVLNSAEASFLSSMVKRTGNSYQYTWIGLHDPTLGAEPNGGGWEWSNNDVMNYFNWERNPSTALDRAFCGSLSRASGFLKWRDMTCEVKLPYVCKFTG
# Experiments:
# Assay in all cases: glycan array binding signal (z-score within array); higher = stronger binding
# Details in all cases: glycan notation: IUPAC condensed, linker removed
# Fuc(a1-2)Gal(b1-4)Glc = target: Fuc(a1-2)Gal(b1-4)Glc
# Outline: (§1)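 Glycan array data were curated from 3228 arrays in the Consortium for Functional Glycomics database and kept only where the protein sequence was available. Glycan names were converted to IUPAC-condensed notation, and columns mapping to the same glycan were averaged. The binding signal is a within-array Z-score, averaged across arrays of the same protein sequence at different concentrations or buffers and across linkers. Negative Z-scores can be read as non-binding.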
# [1] = target: Fuc(a1-2)[Gal(a1-3)]Gal(b1-4)Glc
# Outline: as §1
# Fuc(a1-3)GlcNAc = target: Fuc(a1-3)GlcNAc
# Outline: as §1
# [2] = target: Fuc(a1-3)[Gal3S(b1-4)]GlcNAc
# Outline: as §1
# Gal(a1-4)Gal(b1-4)Glc = target: Gal(a1-4)Gal(b1-4)Glc
# Outline: as §1
# Gal(b1-3)Gal(b1-4)GlcNAc = target: Gal(b1-3)Gal(b1-4)GlcNAc
# Outline: as §1
# [3] = target: Gal(b1-3)GlcNAc(b1-2)Man(a1-3)[Gal(b1-3)GlcNAc(b1-2)Man(a1-6)]Man(b1-4)GlcNAc(b1-4)GlcNAc
# Outline: as §1
# [4] = target: Gal(b1-4)GalNAc(b1-3)[Fuc(a1-2)]Gal(b1-4)GlcNAc
# Outline: as §1
# [5] = target: Gal(b1-4)GlcNAc(b1-2)Man(a1-3)[Gal(b1-4)GlcNAc(b1-2)Man(a1-6)]Man(b1-4)GlcNAc(b1-4)GlcNAc
# Outline: as §1
# Gal3S(b1-4)GlcNAc = target: Gal3S(b1-4)GlcNAc
# Outline: as §1
# Gal3S4S(b1-4)GlcNAc = target: Gal3S4S(b1-4)GlcNAc
# Outline: as §1
# Glc(a1-6)Glc(a1-6)Glc = target: Glc(a1-6)Glc(a1-6)Glc
# Outline: as §1
# GlcA(b1-3)GlcNAc = target: GlcA(b1-3)GlcNAc
# Outline: as §1
# [6] = target: GlcNAc(b1-3)[GlcNAc(b1-6)]Gal(b1-4)GlcNAc
# Outline: as §1
# [7] = target: GlcNAc(b1-3)[GlcNAc(b1-6)]GalNAc
# Outline: as §1
# [8] = target: GlcNAc(b1-4)Gal(b1-4)GlcNAc
# Outline: as §1
# Kdn(a2-3)Gal(b1-4)GlcNAc = target: Kdn(a2-3)Gal(b1-4)GlcNAc
# Outline: as §1
# [9] = target: Man(a1-2)Man(a1-2)Man(a1-6)[Man(a1-3)]Man
# Outline: as §1
# [10] = target: Man(a1-2)Man(a1-6)[Man(a1-3)]Man(a1-6)[Man(a1-2)Man(a1-2)Man(a1-3)]Man
# Outline: as §1
# [11] = target: Neu5Ac(a2-3)Gal(b1-3)GlcNAc(b1-3)Gal(b1-3)GlcNAc
# Outline: as §1
# [12] = target: Neu5Ac(a2-3)Gal(b1-4)GlcNAc(b1-3)Gal(b1-4)GlcNAc(b1-3)Gal(b1-4)GlcNAc
# Outline: as §1
# [13] = target: Neu5Ac(a2-3)Gal(b1-4)GlcNAc(b1-3)Gal(b1-4)[Fuc(a1-3)]GlcNAc
# Outline: as §1
# [14] = target: Neu5Ac(a2-3)Gal(b1-4)[Fuc(a1-3)]GlcNAc
# Outline: as §1
# [15] = target: Neu5Ac(a2-3)Gal6S(b1-4)[Fuc(a1-3)]GlcNAc
# Outline: as §1
# [16] = target: Neu5Ac(a2-6)Gal(b1-4)GlcNAc(b1-2)Man(a1-3)[Gal(b1-4)GlcNAc(b1-2)Man(a1-6)]Man(b1-4)GlcNAc(b1-4)GlcNAc
# Outline: as §1
# [17] = target: Neu5Ac(a2-6)Gal(b1-4)GlcNAc(b1-2)Man(a1-3)[Neu5Ac(a2-6)Gal(b1-4)GlcNAc(b1-2)Man(a1-6)]Man(b1-4)GlcNAc(b1-4)GlcNAc
# Outline: as §1
# [18] = target: Neu5Ac(a2-6)Gal(b1-4)GlcNAc(b1-3)Gal(b1-4)[Fuc(a1-3)]GlcNAc(b1-3)Gal(b1-4)[Fuc(a1-3)]GlcNAc
# Outline: as §1
# [19] = target: Neu5Gc(a2-3)Gal(b1-3)[Fuc(a1-4)]GlcNAc
# Outline: as §1
# Fuc(a1-2)Gal(b1-4)GlcNAc = target: Fuc(a1-2)Gal(b1-4)GlcNAc
# Outline: as §1
# [20] = target: Fuc(a1-2)Gal(b1-4)GlcNAc(b1-3)Gal(b1-4)GlcNAc(b1-3)Gal(b1-4)GlcNAc
# Outline: as §1
# [21] = target: Gal(a1-3)Gal(b1-4)[Fuc(a1-3)]GlcNAc
# Outline: as §1
# [22] = target: Gal(b1-3)[Neu5Ac(a2-6)]GlcNAc(b1-4)Gal(b1-4)Glc
# Outline: as §1
# Gal(b1-4)Glc6S = target: Gal(b1-4)Glc6S
# Outline: as §1
# Gal3S(b1-3)GalNAc = target: Gal3S(b1-3)GalNAc
# Outline: as §1
# Gal4S(b1-4)GlcNAc = target: Gal4S(b1-4)GlcNAc
# Outline: as §1
# Gal6S(b1-4)Glc = target: Gal6S(b1-4)Glc
# Outline: as §1
# GalNAc(a1-3)Gal = target: GalNAc(a1-3)Gal
# Outline: as §1
# [23] = target: Neu5Ac(a2-3)Gal(b1-3)[Fuc(a1-4)]GlcNAc
# Outline: as §1
# [24] = target: Neu5Ac(a2-3)Gal(b1-4)GlcNAc
# Outline: as §1
# [25] = target: Neu5Ac(a2-3)Gal(b1-4)[Fuc(a1-3)]GlcNAc(b1-3)Gal(b1-4)[Fuc(a1-3)]GlcNAc(b1-3)Gal(b1-4)[Fuc(a1-3)]GlcNAc
# Outline: as §1
# [26] = target: Neu5Ac(a2-8)Neu5Ac(a2-8)Neu5Ac(a2-3)Gal(b1-4)Glc
# Outline: as §1
# [27] = target: Neu5Gc(a2-3)Gal(b1-4)GlcNAc
# Outline: as §1
# [28] = target: Neu5Gc(a2-6)Gal(b1-4)GlcNAc
# Outline: as §1
binder,measurement,setting,value
B1,glycan array binding signal (z-score),Fuc(a1-2)Gal(b1-4)Glc,-0.318
same,glycan array binding signal (z-score),[1],-0.022
same,glycan array binding signal (z-score),Fuc(a1-3)GlcNAc,-0.3
same,glycan array binding signal (z-score),[2],-0.204
same,glycan array binding signal (z-score),Gal(a1-4)Gal(b1-4)Glc,0.336
same,glycan array binding signal (z-score),Gal(b1-3)Gal(b1-4)GlcNAc,-0.245
same,glycan array binding signal (z-score),[3],8.6
same,glycan array binding signal (z-score),[4],-0.375
same,glycan array binding signal (z-score),[5],13.2
same,glycan array binding signal (z-score),Gal3S(b1-4)GlcNAc,-0.181
same,glycan array binding signal (z-score),Gal3S4S(b1-4)GlcNAc,1.81
same,glycan array binding signal (z-score),Glc(a1-6)Glc(a1-6)Glc,-0.187
same,glycan array binding signal (z-score),GlcA(b1-3)GlcNAc,-0.1
same,glycan array binding signal (z-score),[6],-0.208
same,glycan array binding signal (z-score),[7],-0.347
same,glycan array binding signal (z-score),[8],0.139
same,glycan array binding signal (z-score),Kdn(a2-3)Gal(b1-4)GlcNAc,0.619
same,glycan array binding signal (z-score),[9],-0.128
same,glycan array binding signal (z-score),[10],-0.559
same,glycan array binding signal (z-score),[11],-0.143
same,glycan array binding signal (z-score),[12],1.33
same,glycan array binding signal (z-score),[13],0.601
same,glycan array binding signal (z-score),[14],-0.385
same,glycan array binding signal (z-score),[15],-0.35
same,glycan array binding signal (z-score),[16],2.93
same,glycan array binding signal (z-score),[17],-0.101
same,glycan array binding signal (z-score),[18],0.319
same,glycan array binding signal (z-score),[19],-0.317
B2,glycan array binding signal (z-score),Fuc(a1-2)Gal(b1-4)Glc,-0.114
same,glycan array binding signal (z-score),Fuc(a1-2)Gal(b1-4)GlcNAc,-0.116
same,glycan array binding signal (z-score),[20],0.15
same,glycan array binding signal (z-score),Fuc(a1-3)GlcNAc,-0.114
same,glycan array binding signal (z-score),[21],-0.098
same,glycan array binding signal (z-score),[22],-0.105
same,glycan array binding signal (z-score),Gal(b1-4)Glc6S,-0.119
same,glycan array binding signal (z-score),Gal3S(b1-3)GalNAc,-0.124
same,glycan array binding signal (z-score),Gal4S(b1-4)GlcNAc,0.188
same,glycan array binding signal (z-score),Gal6S(b1-4)Glc,-0.116
same,glycan array binding signal (z-score),GalNAc(a1-3)Gal,-0.109
same,glycan array binding signal (z-score),[23],-0.103
same,glycan array binding signal (z-score),[24],-0.071
same,glycan array binding signal (z-score),[25],0.086
same,glycan array binding signal (z-score),[26],-0.118
same,glycan array binding signal (z-score),[19],0.106
same,glycan array binding signal (z-score),[27],-0.116
same,glycan array binding signal (z-score),[28],-0.122
